From PubChem BioAssay (NCI)
About 83,000 compounds went through this panel and 20% of them were active in at least one assay; those are over-represented in the sample as a whole.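 Step 1: grow cells in 96-well plates. Step 2: add test compound at a single concentration. Step 3: incubate 48 h. Step 4: record percent growth.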 Unmarked numbers belong to inactive results. Active and inactive are the calls of the source. How the source made its calls: active means growth percent below 10; inactive means the rest.

Legend:
Assay in all cases: NCI-60 one-dose screen, 48 h (100 = growth as untreated, 0 = no growth, -100 = all killed)
Details in all cases: 10 µM unless noted
NCI-H23 lung = test system: NCI-H23 lung
NCI-H226 lung = test system: NCI-H226 lung
NCI-H322M lung = test system: NCI-H322M lung
HOP-62 NSCLC = test system: HOP-62 NSCLC
NCI-H460 lung = test system: NCI-H460 lung
HOP-92 NSCLC = test system: HOP-92 NSCLC
NCI-H522 lung = test system: NCI-H522 lung
A549/ATCC NSCLC = test system: A549/ATCC NSCLC
786-0 renal = test system: 786-0 renal
COLO 205 colon = test system: COLO 205 colon
DU-145 prostate = test system: DU-145 prostate
K-562 leukemia = test system: K-562 leukemia
MALME-3M melanoma = test system: MALME-3M melanoma
MDA-MB-231 breast = test system: MDA-MB-231 breast
RXF 393 renal = test system: RXF 393 renal
SF-268 CNS = test system: SF-268 CNS
SF-295 CNS = test system: SF-295 CNS
SF-539 CNS = test system: SF-539 CNS
UACC-257 melanoma = test system: UACC-257 melanoma
M14 melanoma = test system: M14 melanoma

SMILES | growth (NCI-H23 lung) [%] | growth (NCI-H226 lung) [%] | growth (NCI-H322M lung) [%] | growth (HOP-62 NSCLC) [%] | growth (NCI-H460 lung) | growth (HOP-92 NSCLC) | growth (NCI-H522 lung) | growth (A549/ATCC NSCLC) [%] | growth (786-0 renal) | growth (COLO 205 colon) | growth (DU-145 prostate) | growth (K-562 leukemia) | growth (MALME-3M melanoma) [%] | growth (MDA-MB-231 breast) | growth (RXF 393 renal) | growth (SF-268 CNS) | growth (SF-295 CNS) | growth (SF-539 CNS) | growth (UACC-257 melanoma) [%] | growth (M14 melanoma)
N#C/C(=C\c1ccc2c(c1)OCO2)c1ccccc1 | 84 | 90.9 | 95.1 | 67.3 | 68.3% | 64.5% | 52% | 71.9 | 95.5% | 66.5% | 106% | 21.4% | 80.7 | 66.8% | 83.6% | 86.4% | 71.3% | 80% | 85.8 | 59%
COc1ccc(C2CCCCC2=O)cc1 (stereo not given) | 108 | 113 | 113 | 95.5 | 108% | 98.9% | 106% | 104 | 105% | 104% | 123% | 104% | 120 | 120% | 110% | 116% | 100% | 102% | 106 | 108%
Cc1ccc(S(N)(=O)=O)cc1Cl | 111 | 105 | 121 | 110 | 113% | 101% | 98.6% | 92.9 | 100% | 104% | 120% | 92.3% | 116 | 98% | 125% | 108% | 113% | 106% | 109 | 105%
CCOC(=O)c1ccc(NC(=O)Nc2nccs2)cc1 | 19.4 | 19.9 | 41.3 | 20.6 | -44.2% (active) | -7.86% (active) | -43.5% (active) | 10.6 | -7.93% (active) | -82.9% (active) | -26.3% (active) | -3.89% (active) | 39.4 | 8.88% (active) | -21.2% (active) | 0.081% (active) | 9.16% (active) | -50.1% (active) | 45.5 | 4.57% (active)
O=S(=O)(OCCOS(=O)(=O)c1ccccc1)c1ccccc1 | 95 | 87.6 | 97.6 | 94.9 | 97.6% | 99.5% | 90.5% | 93.3 | 93.5% | 112% | 100% | 96.4% | 86 | 111% | 96% | 92.6% | 102% | 102% | 97.2 | 92.3%
Cc1c(Cl)cccc1NC(=S)NC(=O)c1ccccc1 | 85.5 | 90.8 | 97.4 | 110 | 103% | 71.8% | 59% | 75 | 120% | 109% | 111% | 79.7% | 89.4 | 90.2% | 85.5% | 109% | 85.1% | 100% | 88.9 | 115%
